According to PubChem BioAssay (NCI):
Compounds without any hit were thinned out: in the full panel of roughly 79,000, 15% have a hit. Cut-off read from the data, not from the text of the source: active = growth inhibition above about 70%; inactive = the rest.

Experiments:
[1] = NCI Yeast Anticancer Drug Screen. Data for the rad50 strain (AID 155);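 note: 0% = growth of vehicle-only cultures of the same strain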; conditions: S. cerevisiae rad50 strain growth inhibition; at 50.0 µM; hits give high values
Method in brief: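 Genetically altered yeast (DNA repair pathway); compound treatment; growth inhibition vs vehicle ctrl.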

[2] = NCI Yeast Anticancer Drug Screen. Data for the mec2-1 strain (AID 157); conditions: S. cerevisiae mec2-1 strain, at 50.0 µM, hits give high values
Method in brief: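 Growth inhibition is read against vehicle-treated controls after compound exposure of the mec2-1 yeast strain, which is defective in DNA damage repair or cell cycle control.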

[3] = NCI Yeast Anticancer Drug Screen. Data for the sgs1 mgt1 strain (AID 161);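 note: 0% = growth of cultures given vehicle only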; conditions: S. cerevisiae sgs1 mgt1 strain, at 50.0 µM, hits give high values
Method in brief: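 Compounds are added to genetically altered yeast, and growth is compared with cultures given vehicle alone to give percent inhibition.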

[4] = NCI Yeast Anticancer Drug Screen. Data for the cln2 rad14 strain (AID 165);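 note: 0% = growth equal to vehicle treated cultures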; conditions: S. cerevisiae cln2 rad14 strain, at 50.0 µM, hits give high values
Method in brief: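 Growth inhibition, relative to vehicle-treated controls, is the read-out. The test organism is a yeast strain with defined genetic alterations, cln2 rad14.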

[5] = NCI Yeast Anticancer Drug Screen. Data for the bub3 strain (AID 167); conditions: S. cerevisiae bub3 mutant strain, at 50.0 µM, hits give high values
Method in brief: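 Yeast carrying a defined mutation is treated with each compound, and growth is compared with that of vehicle-exposed cells to give inhibition.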

[6] = NCI Yeast Anticancer Drug Screen. Data for the mlh1 rad18 strain (AID 175); conditions: S. cerevisiae mlh1 rad18 strain growth inhibition; at 50.0 µM; hits give high values
Method in brief: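 Cells of a genetically altered yeast strain, deficient in DNA damage repair, were treated with compound. Their growth was then compared with that of vehicle-treated cultures to give inhibition.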

Measured: growth inhibition

CSC1C(OC(=O)c2ccccc2)C(COC(=O)c2ccccc2)OC1n1cnc2ncnc(NC(=O)c3ccccc3)c21 (stereo unspecified)
inactive: [1] 45.4% | [2] 20.4% | [3] 34.6% | [4] 29.4% | [5] 6.45% | [6] 38.8%

CCOC(=O)c1cn(Cc2ccccc2)c(=O)n1Cc1ccccc1
inactive: [1] 36% | [2] 23.3% | [3] 23.5% | [4] -2.4% | [5] 42.5% | [6] 56.1%

CCOC(=O)C1CC(O)c2ccc(Cl)cc2N1 (stereo unspecified)
inactive: [1] 5.45% | [2] 10.2% | [3] 20.6% | [4] 16.1% | [5] 9.6% | [6] 6.15%

CN1CCOC1(C)CO (stereo unspecified)
inactive: [1] 3.85% | [2] -16.7% | [3] -10.3% | [4] -20.6% | [5] -8.5% | [6] -55%

O=C(c1ccccc1)C1(Cl)CCCCC1
inactive: [1] -9.95% | [2] -12.6% | [3] -10.8% | [4] -8.45% | [5] -5.15% | [6] 15.6%

Cc1cc(C)n(-c2ccc(Cl)nn2)n1
inactive: [1] 9.25% | [2] 8.35% | [3] 4.35% | [4] -27.6% | [5] 9% | [6] -1.7%

Nc1ccc(S(=O)(=O)Nc2nccs2)cc1
inactive: [1] -0.6% | [2] -17.2% | [3] -3.7% | [4] 6.05% | [5] -1.85% | [6] -3.4%

C1CCC2(CC1)OCCS2
inactive: [1] 24.6% | [2] 1.6% | [3] 11.2% | [4] 7.8% | [5] -1.45% | [6] 6.15%

Cn1cnc2c1S(=O)(=O)NCN2
inactive: [1] 10.7% | [2] 3.15% | [3] -8.6% | [4] -3.2% | [5] 19.9% | [6] 6.7%

C=C(C)C(=O)OCC(CC)(COC(=O)C(=C)C)COC(=O)C(=C)C
inactive: [1] -9.25% | [2] -19.6% | [3] 8.35% | [4] -2.05% | [5] 18.6% | [6] 0%

O=c1[nH]c(=S)[nH]n1C(=S)n1[nH]c(=S)[nH]c1=O
inactive: [1] 5.35% | [2] -2.65% | [3] 8.7% | [4] -7.8% | [5] 13.1% | [6] 9.6%

CCCCCCCCCc1ccc(COCCCC)cc1
inactive: [1] 21.9% | [2] 55.1% | [3] 56.1% | [4] 50.1% | [5] 49.5% | [6] 48.8%

CC(C)(C)CC(C)(C(=O)O)C(C)(C)C (stereo unspecified)
inactive: [1] 4% | [2] 9.25% | [3] -3.25% | [4] -12.6% | [5] 3.15% | [6] 14.7%

C=C1C(=O)OC2/C=C(\C)CC/C=C(/C=O)C(OC(=O)C(C)C)C(O)C12 (stereo unspecified)
inactive: [1] -12.2% | [2] -55.4% | [3] 17.6% | [4] -7.25% | [5] -42.1% | [6] -31.6%

O=S(=O)(N1CCOCC1)N1CCOCC1
inactive: [1] -3.9% | [2] -7.7% | [3] -3.55% | [4] -25.6% | [5] 25.6% | [6] 3.85%

CC1(C)CC2(CC3(C1)SCCS3)SCCS2
inactive: [1] -11.2% | [2] -5.25% | [3] -8.8% | [4] 5.45% | [5] -5.8% | [6] 1.35%

CCC(CO)N1CNC(=S)NC1 (stereo unspecified)
inactive: [1] -4.8% | [2] -14.1% | [3] 4.85% | [4] 0.8% | [5] 4.7% | [6] 0.3%

COC(=O)c1nsc(OC)c1Cl
inactive: [1] 22.1% | [2] -11.5% | [3] 15.8% | [4] 8.7% | [5] 23.6% | [6] 50.4%

O=C(O)/C(=C\c1ccncc1)c1cccc2ccccc12
inactive: [1] 0.85% | [2] -12% | [3] -37.4% | [4] -24.9% | [5] -32% | [6] -9.65%

CCNCc1cc(Nc2nc(NC3CCC(N(C)C)CC3)c3ccccc3n2)ccc1OC (stereo unspecified)
inactive: [1] 2.4% | [2] 7% | [3] -5.8% | [4] 28.3% | [5] 3.45% | [6] 9%

Cc1[nH]c(=O)[nH]c(=O)c1C
inactive: [1] 4.05% | [2] -36.1% | [3] 1.8% | [4] 27.4% | [5] -11.9% | [6] 7.35%

O=S(=O)(O)c1cc(N=Nc2cc(S(=O)(=O)O)c3ccccc3c2O)ccc1/C=C/c1ccc(N=Nc2cc(S(=O)(=O)O)c3ccccc3c2O)cc1S(=O)(=O)O
inactive: [1] 34% | [2] 36% | [3] 17.6% | [4] 13.7% | [5] 45.9% | [6] 42.6%

CCOC(=O)N1c2ccccc2S(=O)(=O)c2ccccc21
inactive: [1] 40.5% | [2] -10.3% | [3] -26.4% | [4] -16.1% | [5] -22.9% | [6] -52.2%

O=C(O)c1c(-c2ccccc2)c(=O)[nH]c2ccccc12
inactive: [1] -6.8% | [2] 4.05% | [3] -36.8% | [4] 17.1% | [5] 13.2% | [6] 11.1%

COC(=O)CCC(=O)CN1C(=O)c2ccccc2C1=O
inactive: [1] 14.8% | [2] 9.1% | [3] 4% | [4] 11.5% | [5] 14.1% | [6] 1.5%

O=C(c1ccc(Cl)cc1)C(c1ccccc1)N1CCCCC1 (stereo unspecified)
inactive: [1] 2.05% | [2] -8.15% | [3] -0.1% | [4] -45.8% | [5] -1.6% | [6] 6.85%

Nc1cccc(Br)n1
inactive: [1] 16.1% | [2] -4.9% | [3] 0.45% | [4] -51.7% | [5] 7.1% | [6] 4.9%

O=C(O)/C=C/S(=O)(=O)Cc1ccccc1
inactive: [1] 8.7% | [2] -6.4% | [3] 2.7% | [4] -27.3% | [5] 7.5% | [6] 6.75%

C=C1CC(C)(Cn2cnc3c(N)ncnc32)OC1=O (stereo unspecified)
inactive: [1] 9% | [2] 10.6% | [3] 9.05% | [4] 20.1% | [5] 16.7% | [6] 21.1%

O=C1NNC2(C(=O)N1)c1ccccc1-c1ccccc12
inactive: [1] 8.5% | [2] -19.5% | [3] 28.1% | [4] 24.9% | [5] 1.65% | [6] 15.2%

O=C(NCCc1c[nH]c2ccccc12)C1CCCCC1
inactive: [1] -3.65% | [2] -5.45% | [3] 7.85% | [4] -25.6% | [5] 14.1% | [6] -10.1%

N=C1C(O)=CC(=O)C(O)=C1C(=O)O
inactive: [1] -9.1% | [2] 3.9% | [3] 0% | [4] 1.95% | [5] -13% | [6] 3.7%

CCCCCCCCCCCC(=O)N/N=C/c1ccccc1OC
inactive: [1] -0.65% | [2] 7.25% | [3] -10.3% | [4] -18.8% | [5] 4% | [6] 12.6%

C=CCCC(C)N(C(=O)OC(C)(C)C)S(=O)(=O)c1ccc(C)cc1 (stereo unspecified)
inactive: [1] 16.6% | [2] -13.2% | [3] 4.85% | [4] -9.3% | [5] -4% | [6] 0.45%

NC(=O)Nc1ccc2[nH]c(=O)c3ccccc3c2c1
inactive: [1] 7.4% | [2] -3.35% | [3] 17.2% | [4] 0.6% | [5] -7.15% | [6] 1.45%

CCOC(C)=N
inactive: [1] 3.1% | [2] -29.4% | [3] 7.3% | [4] -6.85% | [5] -9.7% | [6] 3.35%

C[C@@]12CCC[C@H]1[C@@H]1CC=C3C[C@@H](S)CC[C@]3(C)[C@H]1CC2
inactive: [1] -6.75% | [2] 4.5% | [3] -3.25% | [4] -31.1% | [5] -6.9% | [6] -13.7%

C[n+]1cccc(C(=O)O)c1-c1ccccc1
inactive: [1] 20.4% | [2] 5.9% | [3] 5.85% | [4] -39.5% | [5] 4.55% | [6] 10.3%

NS(=O)(=O)c1ccc(NC(=O)Nc2cccc(Cl)c2)cc1
inactive: [1] 1.35% | [2] 12.6% | [3] 15.5% | [4] -4.9% | [5] 46.4% | [6] -11.3%

O=C1C=CC(=O)N1Cc1ccco1
inactive: [1] -3.7% | [2] -16.8% | [3] 5.9% | [4] 8.5% | [5] 10.1% | [6] -16.6%

O=C(C[n+]1ccccc1Cc1ccccc1)c1ccccc1
inactive: [1] -6.6% | [2] -4.2% | [3] -14% | [4] -11.6% | [5] -11.4% | [6] -17.9%
